Records with an inconclusive call do not appear. Active and inactive are the calls of the source. Unless noted, the call rests on the fitted dose curve; in most records, active means well fitted curve in either direction with a large enough effect (not every such curve was filed as active); inconclusive means small, poorly fitted or top-dose-only effect, or another doubt; inactive means flat fitted curve, though single readings scatter.

The values below come from PubChem BioAssay (NCATS).

Experiment [1] has as its target Lysosomal acid glucosylceramidase (Homo sapiens) (UniProt P04062). Kind of experiment: Glucocerebrosidase-p2 (AID 348; in the data active means potency below about 10 µM; further: potency means the concentration at half of the fitted maximal effect). Conditions: purified GBA, blue fluorogenic substrate, 40 min. Put shortly:
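Compounds titrated from 0.6 nM upwards against 0.2 nM enzyme in pH 5.9 citric acid/KH2PO4, taurocholate, tween-20; blue fluorogenic substrate 80 uM, 40 min room temperature, stopped and read Ex 365/Em 440 for AC50.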

Experiment [2] can be described thus: AP1 Signaling Pathway (AID 357).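 Further: ME-180 reporter cells stimulated with EGF at its EC50 level; on the % scale 0 is the no-effect control and ±100 the full control effect.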 Conditions: ME-180 AP-1-bla reporter, EGF-induced, beta-lactamase ratio, 5 h; at 7.69 µM (top of the series) unless noted. Put shortly:
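Read-out was the 460nm/530nm emission ratio (excitation 405nm) after CCF4 loading for 2.5 hours at room temperature. Cells carried an AP-1-driven beta-lactamase reporter, were stimulated with EC50 EGF plus compound for 5 hours, and AC50 values came from titrations.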

Experiment [3] can be described thus: NFAT Signaling Pathway (AID 444).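 Further: carbachol stimulus at about its EC50 of 1 µM final; on the % scale 0 is the no-effect control and ±100 the full control effect.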 Conditions: Jurkat NFAT-bla M1, carbachol, beta-lactamase ratio, 5 h; at 7.69 µM (top of the series) unless noted. Summed up:
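Jurkat cells carrying an NFAT-driven β-lactamase reporter and co-transfected muscarinic M1 receptor were treated with compound plus carbachol (1 uM final, an EC50 level) for 5 h at 37 °C. CCF4 loading followed for 1 h at RT; 460/530 nm ratio gave %activity.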

Experiment [4] can be described thus: Stat Signaling Pathway (AID 446).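 Further: ME-180 cervical cancer cells given 40 pM IL-6 alongside compound; SIE-controlled beta-lactamase reporter measured as 460/530 nm FRET emission ratio; on the % scale 0 is the no-effect control and ±100 the full control effect.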 Conditions: ME-180 SIE beta-lactamase reporter, IL-6 stimulated, 5 h; at 7.69 µM (top of the series) unless noted. Summed up:
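ME-180 SIE-bla cells; overnight plating; cpd + IL-6 40 pM, 5 h, 37 C; LiveBLAzer 2.5 h RT; 460/530 nm emission ratio. Normalized to 300 pM IL-6 and 125 nM JAK inhibitor controls.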

Experiment [5] concerns the target Glucocorticoid receptor (Homo sapiens) (UniProt P04150). Kind of experiment: GR-GFP Redistribution (AID 450;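 active means compounds whose dose series gives a full or clear partial fitted curve of increased nuclear translocation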; further: potency means the concentration at half of the fitted maximal effect). Conditions: U2OS GR-GFP nuclear translocation, laser cytometry, 2 h.
For experiment [6] the target is unchanged. Kind of experiment: GR-EFC Redistribution (AID 451; calls by dose curve; further: potency means the concentration at half of the fitted maximal effect). Conditions: CHO-K1 GR-EFC translocation, beta-gal luminescence, 2 h. Put shortly:
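CHO-K1 cells stably expressing nuclear-localized β-gal enzyme acceptor and GR fused C-terminally to the enzyme donor fragment; ligand-driven nuclear translocation restores β-gal by complementation. Compounds titrated up to 46 uM final, 2 h at 37 °C; luminescence read.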

For experiment [7], the target named is Mitogen-activated protein kinase 10 (Mus musculus) (UniProt Q61831). Description: JNK3 AlphaScreen Assay (AID 530).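 Further: kinase came from lysate of stimulated human HepG2 cells; signal reports phosphorylation of biotinylated GST-cJun 1-79 at Ser73 with 10 µM ATP; on the % scale 0 is the no-effect control and ±100 the full control effect.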 Summed up: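 Inhibitors reduce antibody binding to phosphorylated biotin-cJun, lowering AlphaScreen luminescence. Lysates from HepG2 cells pre-activated by IL-1beta plus TNF-alpha supplied JNK3; compounds were titrated.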
For orientation: Alpha assays give light when donor and acceptor beads are brought close together.

Experiment [8] addresses 3',5'-cyclic-AMP phosphodiesterase 4B (Homo sapiens) (UniProt Q07343). Description: qHTS Assay for Inhibitors of PDE-IV (AID 607; active means well fitted activation curve with a large enough effect in the main read-out, with a control signal flat, not every such curve was filed as active; further: % of control where 0% means no effect). Summed up: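 ACTOne HEK293 cells carry a modified cAMP-gated CNG channel and express endogenous PDE4; plated 1000 cells/well, compounds up to 22.9 uM final. Membrane-potential dye fluorescence (ex 535/em 590) was read; parental cells received 10 uM forskolin + 100 uM RO 20-1724.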

Experiment [9] in a line: Counterscreen qHTS for small molecule stabilizers of the endoplasmic reticulum resident proteome: GLuc-NoTag assay (AID 1508627; active means well fitted curve in the direction sought with a large enough effect; an effect the other way counts as inactive or inconclusive; further: potency means the concentration at half of the fitted maximal effect;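 on activity change, negative = inhibition: SH-SY5Y cells given compound then 100 nM thapsigargin to empty ER calcium; 0% = thapsigargin alone and -100% = DMSO vehicle control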). Summed up:
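SH-SY5Y cells stably expressing constitutively secreted GLuc (no SERCaMP tag) were pre-incubated 5 h, treated with compound for 19 h, then 100 nM thapsigargin for 4 h at 37C; medium GLuc read by coelenterazine luminescence.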
Background: The purpose of a counterscreen is to sort out artefacts and off-target activity.

For experiment [10], the target named is Cytochrome P450 1A2 (Homo sapiens) (UniProt P05177). Description: p450-cyp1a2 (AID 410; calls by dose curve; further: potency means the concentration at half of the fitted maximal effect;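 on activity change, negative = inhibition: -100% = full effect of reference inhibitor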). Summed up: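 Luminescent readout of luciferin formed from Luciferin-ME by human CYP1A2; data normalized against complete inhibition by 57 uM furafylline. Enzyme 20nM, substrate 100uM at Km, 100mM KPO4 buffer, 60 min reaction at room temperature.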
For experiment [11], the target named is Cytochrome P450 3A4 (Homo sapiens) (UniProt P08684). Kind of experiment: qHTS Assay for Inhibitors and Substrates of Cytochrome P450 3A4 (AID 884; active means well fitted curve in the direction sought with a large enough effect; an effect the other way counts as inactive or inconclusive; further: potency means the concentration at half of the fitted maximal effect; nearly all actives have a fitted effect of over 50% in size). Put shortly:
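20 nM human CYP3A4 with 25 uM Luciferin-PPXE (at KM) in 200 mM KPO4, preincubated 10 min with compound; NADPH regeneration started a 60 min RT reaction. Luciferin detected by luminescence, normalized to 57 uM ketoconazole as full inhibition.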
(In general: Quantitative high-throughput screening tests each substance at several concentrations.)

Experiment [12] has the same target. Description: qHTS Assay for Activators of Cytochrome P450 3A4 (AID 885; active means well fitted curve in the direction sought with a large enough effect; an effect the other way counts as inactive or inconclusive; further: nearly all actives have a fitted effect of over 65% in size). Summed up:
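20nM CYP3A4 + 25uM Luciferin-PPXE (=KM), 200mM KPO4; cpd 10 min RT; NADPH regen, 60 min RT; stop w/ detection buffer, 20 min; luminescence. Normalized to 57 uM ketoconazole.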

Experiment [13] deals with Cytochrome P450 2C19 (Homo sapiens) (UniProt P33261). Description: qHTS Assay for Inhibitors and Substrates of Cytochrome P450 2C19 (AID 899; active means well fitted curve in the direction sought with a large enough effect; an effect the other way counts as inactive or inconclusive; further: potency means the concentration at half of the fitted maximal effect; nearly all actives have a fitted effect of over 60% in size). Summed up:
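In 50mM KPO4, the reaction held 5nM enzyme and KM-level (10uM) Luciferin-H EGE; it ran 60 min at 37C after NADPH regeneration and a 10 min compound preincubation. Luminescence values were scaled to 57uM ketoconazole as complete inhibition.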

Experiment [14] in a line: qHTS Assay for Lipid Storage Modulators (AID 1519; calls by dose curve). Conditions: Drosophila S3 cells, BODIPY lipid droplet/cell ratio, laser cytometry, cells loaded with oleic acid; for activity change, negative = inhibition: at 57.5 µM (top of the series). Summed up:
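Cells seeded at 5,000 per well were treated with compounds over a concentration series and loaded with oleic acid (400 uM, as added). Lipid droplet fluorescence (488 nm excitation, 500-530 nm channel) was read by laser-scanning cytometry and normalized to 20 uM Triacsin C.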

Experiment [15] is described as follows: Confirmatory qHTS for small molecule stabilizers of the endoplasmic reticulum resident proteome: Secreted ER Calcium Modulated Protein (SERCaMP) assay (AID 1508628; active means well fitted curve in the direction sought with a large enough effect; an effect the other way counts as inactive or inconclusive; further: nearly all actives have a fitted effect of over 40% in size; further: potency means the concentration at half of the fitted maximal effect). Summed up:
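SH-SY5Y cells stably expressing GLuc-SERCaMP, treated 16 h with compound (primary 1.53, 7.67, 38.3 uM; confirmation 11 concentrations, up to 76.6 uM), then 100 nM thapsigargin for 4 h. Secreted Gaussia luciferase in medium read by coelenterazine luminescence.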

Experiment [16] in a line: Confirmation and Secondary Assay for Modulators of Hemoglobin Beta Chain Splicing at IVS2 654 locus (AID 910; active means well fitted curve in the direction sought with a large enough effect; an effect the other way counts as inactive or inconclusive;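 further: per-well total GFP intensity by laser scanning cytometry after 2-day treatment; % of control where 0% means no effect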). Summed up:
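HeLa cells stably carrying EGFP interrupted by mutant beta-globin IVS2-654 intron (CMV-driven) were treated with compound for 2 days at 37C; corrected splicing was scored as total peak GFP intensity per well (488 nm excitation, 500-520 nm emission).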

The nature of experiment [17]: Confirmation and Secondary Assay for Modulators of Hemoglobin Beta Chain Splicing at IVS2 705 locus (AID 930; active means well fitted curve in the direction sought with a large enough effect; an effect the other way counts as inactive or inconclusive;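 further: HeLa cells stably expressing the EGFP-705 splicing reporter; GFP fluorescence per well restored by corrected splicing of the IVS2-705 intron in EGFP; % of control where 0% means no effect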). Put shortly:
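Stable HeLa line with EGFP disrupted by mutant beta-globin intron 2 (705). Overnight attachment, then 2 days of compound at 37C, 5% CO2. Signal: peak GFP intensity summed over objects 5-250 µm.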

Experiment [18] concerns the target Ubiquitin carboxyl-terminal hydrolase 1 (Homo sapiens) (UniProt O94782). Description: Inhibitors of USP1/UAF1: Pilot qHTS (AID 504865; active means well fitted curve in the direction sought with a large enough effect; an effect the other way counts as inactive or inconclusive;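 further: rhodamine fluorescence freed from ubiquitin-rhodamine substrate followed over time; top concentration of the series differs between compounds; on the % scale 0 is the no-effect control and ±100 the full control effect; nearly all actives have a fitted effect of over 35% in size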). Put shortly: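 Deubiquitinase activity followed as kinetic rhodamine fluorescence release from 150 nM Ub-Rho. 1 nM USP1/UAF1 with compound, after 15 min room-temperature preincubation, in HEPES pH 7.8 buffer containing TCEP, EDTA, BSA and Tween-20.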

A short description of experiment [19]: Cell Viability qHTS for small molecule stabilizers of the endoplasmic reticulum resident proteome (AID 1508629; active means well fitted curve in the direction sought with a large enough effect; an effect the other way counts as inactive or inconclusive). Conditions: cell viability counter-screen, 100 nM thapsigargin for final 4 h.
A short description of experiment [20]: qHTS Assay for Identification of Small Molecule Agonists for Hypoxia Response Element Signaling Pathway (AID 914; active means well fitted activation curve with a large enough effect in the signal ratio, with a control signal flat, not every such curve was filed as active; the % refers to the signal ratio; further: potency means the concentration at half of the fitted maximal effect). Conditions: ME-180 (cervical carcinoma) HRE-bla reporter, beta-lactamase ratio, CoCl2, 17 h; activation: stronger effect = higher value. Put shortly:
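Reporter activity (beta-lactamase, CCF4 460nm/530nm ratio) in HRE-bla ME-180 cells is recorded after 17 h compound exposure with EC50 CoCl2 at 37 degrees Celsius. AC50 values come from titration data.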

Experiment [21] addresses Dual specificity protein kinase CLK4 (Homo sapiens) (UniProt Q9HAZ1). Description: qHTS Assay for Inhibitors of CDC-like Kinase 4 (ADP-Glo Assay) (AID 1771; active means well fitted curve in the direction sought with a large enough effect; an effect the other way counts as inactive or inconclusive; further: on the % scale 0 is the no-effect control and ±100 the full control effect; nearly all actives have a fitted effect of over 70% in size). Summed up: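 Luminescence from ADP-Glo reports ADP produced by 25 nM Clk4 acting on 100 uM RS repeat peptide with 1 uM ATP over 1 hr at room temperature; residual ATP is depleted before ADP is converted to ATP for detection.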

Experiment [22] shares this target. Kind of experiment: qHTS Assay for Inhibitors of CDC-like Kinase 4 (ADP-FP Assay) (AID 1795; active means well fitted curve in the direction sought with a large enough effect; an effect the other way counts as inactive or inconclusive;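 further: recombinant human CLK4 phosphorylating RS repeat peptide at 1 µM ATP; on the % scale 0 is the no-effect control and ±100 the full control effect; nearly all actives have a fitted effect of over 60% in size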). Put shortly:
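Kinase activity was measured as ADP production using Transcreener orange tracer (4 nM) and ADP antibody (1 ug/mL) fluorescence polarization, with ADP calculated from a calibration curve. The 1 h reaction contained 6.25 nM Clk4, 1 uM ATP and 100 uM RS peptide at pH 7.5 with Mg2+.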

Where [23] appears, read: measured here: cell count channel max response.
The mark [24] stands for this setting: measured here: lipid channel max response.

Sequence of Cytochrome P450 1A2 (Homo sapiens) (P05177 whole entry, looked up): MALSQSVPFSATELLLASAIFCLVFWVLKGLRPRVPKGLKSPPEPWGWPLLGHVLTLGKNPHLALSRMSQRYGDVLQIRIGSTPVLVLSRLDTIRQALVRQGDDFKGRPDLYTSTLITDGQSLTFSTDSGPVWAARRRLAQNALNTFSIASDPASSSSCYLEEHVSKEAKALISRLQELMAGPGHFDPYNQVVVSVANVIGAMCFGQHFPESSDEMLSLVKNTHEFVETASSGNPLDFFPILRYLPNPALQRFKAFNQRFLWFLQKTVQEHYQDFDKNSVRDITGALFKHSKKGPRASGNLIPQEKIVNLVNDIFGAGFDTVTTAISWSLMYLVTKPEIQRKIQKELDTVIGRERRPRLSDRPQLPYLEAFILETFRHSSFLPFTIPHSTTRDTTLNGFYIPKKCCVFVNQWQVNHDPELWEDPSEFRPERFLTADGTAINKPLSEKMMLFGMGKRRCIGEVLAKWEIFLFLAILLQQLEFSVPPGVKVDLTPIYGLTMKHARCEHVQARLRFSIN
Sequence of 3',5'-cyclic-AMP phosphodiesterase 4B (Homo sapiens) (Q07343 whole entry, looked up): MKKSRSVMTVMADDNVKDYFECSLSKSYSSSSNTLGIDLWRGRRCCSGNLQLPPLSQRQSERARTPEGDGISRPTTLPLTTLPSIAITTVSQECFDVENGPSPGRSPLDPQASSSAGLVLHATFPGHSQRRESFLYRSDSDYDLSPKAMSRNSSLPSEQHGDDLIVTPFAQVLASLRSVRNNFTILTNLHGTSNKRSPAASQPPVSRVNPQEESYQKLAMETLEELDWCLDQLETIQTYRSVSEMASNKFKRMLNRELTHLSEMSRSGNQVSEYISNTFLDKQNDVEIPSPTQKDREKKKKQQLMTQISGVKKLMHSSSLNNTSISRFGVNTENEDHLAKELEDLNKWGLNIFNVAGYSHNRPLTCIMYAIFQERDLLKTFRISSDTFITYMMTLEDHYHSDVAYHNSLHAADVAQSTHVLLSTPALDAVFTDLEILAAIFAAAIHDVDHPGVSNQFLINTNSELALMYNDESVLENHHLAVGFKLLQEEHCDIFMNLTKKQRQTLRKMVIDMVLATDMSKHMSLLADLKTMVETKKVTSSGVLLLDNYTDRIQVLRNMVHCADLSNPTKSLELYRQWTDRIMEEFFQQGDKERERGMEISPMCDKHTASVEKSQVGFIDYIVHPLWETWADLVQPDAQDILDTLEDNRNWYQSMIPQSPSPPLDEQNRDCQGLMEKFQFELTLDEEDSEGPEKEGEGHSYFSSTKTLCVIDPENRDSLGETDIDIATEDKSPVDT
Sequence of Lysosomal acid glucosylceramidase (Homo sapiens) (P04062 whole entry, looked up): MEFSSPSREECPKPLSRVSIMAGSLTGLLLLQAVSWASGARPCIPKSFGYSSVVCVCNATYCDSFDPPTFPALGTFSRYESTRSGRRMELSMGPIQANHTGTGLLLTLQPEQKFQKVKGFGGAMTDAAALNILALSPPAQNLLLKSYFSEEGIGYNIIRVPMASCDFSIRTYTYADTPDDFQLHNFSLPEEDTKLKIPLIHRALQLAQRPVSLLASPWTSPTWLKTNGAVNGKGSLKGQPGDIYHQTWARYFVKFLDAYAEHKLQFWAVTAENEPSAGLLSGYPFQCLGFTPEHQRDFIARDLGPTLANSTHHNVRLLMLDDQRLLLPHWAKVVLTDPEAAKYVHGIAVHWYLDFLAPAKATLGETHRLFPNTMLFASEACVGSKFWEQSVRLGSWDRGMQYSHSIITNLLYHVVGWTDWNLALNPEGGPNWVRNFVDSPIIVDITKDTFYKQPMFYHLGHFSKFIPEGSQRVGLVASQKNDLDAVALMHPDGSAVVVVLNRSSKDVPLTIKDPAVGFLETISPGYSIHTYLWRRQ
Sequence of Glucocorticoid receptor (Homo sapiens) (P04150 whole entry, looked up): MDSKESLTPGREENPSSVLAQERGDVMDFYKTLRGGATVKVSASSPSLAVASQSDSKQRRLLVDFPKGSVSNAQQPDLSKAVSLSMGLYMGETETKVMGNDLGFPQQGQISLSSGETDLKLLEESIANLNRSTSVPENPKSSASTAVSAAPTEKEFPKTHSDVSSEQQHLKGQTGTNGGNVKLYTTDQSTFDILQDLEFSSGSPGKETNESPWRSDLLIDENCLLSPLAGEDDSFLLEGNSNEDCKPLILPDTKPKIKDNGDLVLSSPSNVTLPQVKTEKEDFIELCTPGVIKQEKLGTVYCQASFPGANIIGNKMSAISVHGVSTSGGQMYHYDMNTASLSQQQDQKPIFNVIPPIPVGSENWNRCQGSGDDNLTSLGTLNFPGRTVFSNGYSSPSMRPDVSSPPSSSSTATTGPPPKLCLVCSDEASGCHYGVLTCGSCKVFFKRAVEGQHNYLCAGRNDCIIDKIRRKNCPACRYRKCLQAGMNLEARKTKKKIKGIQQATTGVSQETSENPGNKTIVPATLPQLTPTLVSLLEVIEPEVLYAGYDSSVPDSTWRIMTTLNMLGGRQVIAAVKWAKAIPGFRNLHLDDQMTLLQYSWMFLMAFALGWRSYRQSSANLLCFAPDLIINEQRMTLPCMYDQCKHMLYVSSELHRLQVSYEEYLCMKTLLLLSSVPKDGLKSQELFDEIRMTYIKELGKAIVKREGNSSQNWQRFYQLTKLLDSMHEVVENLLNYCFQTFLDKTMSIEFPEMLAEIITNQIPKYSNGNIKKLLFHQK
Sequence of Cytochrome P450 3A4 (Homo sapiens) (P08684 whole entry, looked up): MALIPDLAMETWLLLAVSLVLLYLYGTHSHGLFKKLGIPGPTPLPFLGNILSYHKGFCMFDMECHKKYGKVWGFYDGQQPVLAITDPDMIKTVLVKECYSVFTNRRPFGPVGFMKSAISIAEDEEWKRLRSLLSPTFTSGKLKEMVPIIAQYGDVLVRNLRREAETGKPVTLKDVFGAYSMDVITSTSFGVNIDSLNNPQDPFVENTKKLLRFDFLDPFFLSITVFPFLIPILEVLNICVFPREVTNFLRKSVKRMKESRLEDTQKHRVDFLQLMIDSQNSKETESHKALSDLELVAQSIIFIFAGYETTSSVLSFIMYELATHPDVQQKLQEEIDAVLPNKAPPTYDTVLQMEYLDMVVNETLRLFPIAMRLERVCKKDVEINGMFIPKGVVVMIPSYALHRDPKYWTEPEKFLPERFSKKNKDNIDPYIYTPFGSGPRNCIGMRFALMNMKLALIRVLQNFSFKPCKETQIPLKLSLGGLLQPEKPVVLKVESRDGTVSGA
Sequence of Ubiquitin carboxyl-terminal hydrolase 1 (Homo sapiens) (O94782 whole entry, looked up): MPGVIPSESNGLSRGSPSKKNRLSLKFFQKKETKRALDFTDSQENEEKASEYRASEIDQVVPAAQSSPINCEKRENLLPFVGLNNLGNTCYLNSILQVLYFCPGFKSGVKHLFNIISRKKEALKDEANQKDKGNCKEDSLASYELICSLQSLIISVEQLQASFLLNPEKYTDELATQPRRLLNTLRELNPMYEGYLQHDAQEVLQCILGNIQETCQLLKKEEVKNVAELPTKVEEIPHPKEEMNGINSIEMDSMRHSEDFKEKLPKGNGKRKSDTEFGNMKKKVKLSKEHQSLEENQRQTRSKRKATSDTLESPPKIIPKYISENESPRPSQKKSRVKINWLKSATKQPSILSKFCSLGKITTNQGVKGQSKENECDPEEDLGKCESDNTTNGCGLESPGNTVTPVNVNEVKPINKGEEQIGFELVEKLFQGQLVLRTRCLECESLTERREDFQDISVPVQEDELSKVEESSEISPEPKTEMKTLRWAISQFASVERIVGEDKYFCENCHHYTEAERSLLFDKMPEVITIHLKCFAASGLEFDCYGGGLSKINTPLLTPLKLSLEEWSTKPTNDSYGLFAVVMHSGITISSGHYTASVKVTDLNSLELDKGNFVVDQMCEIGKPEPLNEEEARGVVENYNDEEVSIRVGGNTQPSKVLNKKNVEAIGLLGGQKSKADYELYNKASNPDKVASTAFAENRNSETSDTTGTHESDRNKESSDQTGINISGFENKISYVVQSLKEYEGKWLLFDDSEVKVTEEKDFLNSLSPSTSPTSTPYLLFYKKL
Sequence of Dual specificity protein kinase CLK4 (Homo sapiens) (Q9HAZ1 whole entry, looked up): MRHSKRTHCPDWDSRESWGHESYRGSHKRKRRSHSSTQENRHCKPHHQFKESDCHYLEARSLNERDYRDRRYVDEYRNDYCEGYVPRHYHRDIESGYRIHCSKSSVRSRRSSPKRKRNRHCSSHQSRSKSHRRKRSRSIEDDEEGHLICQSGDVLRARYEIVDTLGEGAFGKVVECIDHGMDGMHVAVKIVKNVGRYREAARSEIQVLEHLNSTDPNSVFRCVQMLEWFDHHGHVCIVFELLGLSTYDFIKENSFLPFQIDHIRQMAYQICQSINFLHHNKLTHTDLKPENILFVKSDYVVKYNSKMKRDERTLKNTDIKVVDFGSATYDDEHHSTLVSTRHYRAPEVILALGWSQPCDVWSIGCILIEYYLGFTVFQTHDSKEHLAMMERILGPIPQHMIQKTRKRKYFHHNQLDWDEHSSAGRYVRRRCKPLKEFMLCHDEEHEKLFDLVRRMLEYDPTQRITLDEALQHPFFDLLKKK
Sequence of Cytochrome P450 2C19 (Homo sapiens) (P33261 whole entry, looked up): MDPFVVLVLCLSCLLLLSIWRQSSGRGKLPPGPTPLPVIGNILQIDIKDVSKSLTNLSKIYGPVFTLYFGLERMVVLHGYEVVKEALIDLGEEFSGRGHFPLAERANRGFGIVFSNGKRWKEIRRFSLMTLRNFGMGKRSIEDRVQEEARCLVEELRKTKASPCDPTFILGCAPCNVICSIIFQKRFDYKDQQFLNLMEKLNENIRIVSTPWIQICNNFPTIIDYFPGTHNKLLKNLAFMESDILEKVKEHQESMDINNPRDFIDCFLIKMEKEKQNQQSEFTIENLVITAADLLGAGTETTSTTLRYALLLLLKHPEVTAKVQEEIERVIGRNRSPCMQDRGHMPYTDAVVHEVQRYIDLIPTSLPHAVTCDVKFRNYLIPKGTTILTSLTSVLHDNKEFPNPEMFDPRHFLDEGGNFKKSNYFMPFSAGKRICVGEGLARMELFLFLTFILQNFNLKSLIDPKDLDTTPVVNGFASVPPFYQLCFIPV

For the compound `COCCn1c(=O)c(CCc2ccccc2)nc2cnc(N3CCNCC3)nc21`, the values for the Potency in [1], in [5] and in experiment [6] were > 11.4 µM (inactive), > 9.22 µM (inactive) and > 46 µM (inactive), respectively. Moreover, the activity change, negative = inhibition is -4.91% (inactive) in experiment [2] and 10.2% (inactive) in [3]. The activity, negative = inhibition in [4] was -1.73% (inactive). Further, the call in experiment [7] was inactive. The Potency result in experiment [8] and in experiment [9] was “inactive” throughout.
`O=S(=O)(c1ccccc1)N1CCC[C@@]2(CCN(c3ccncc3)C2)C1`: the Potency was > 11.4 µM (inactive) in experiment [1], > 46 µM (inactive) in experiment [6], 3.98 µM (active) in experiment [11] and 0.398 µM (active) in experiment [13]. In addition, the figures for the activity change, negative = inhibition in [2] and in experiment [14] were -6.47% (inactive) and 0.287% (inactive), respectively. For the same compound, the Potency entry in experiment [10], in experiment [8], in experiment [12] and in [9] was “inactive” in each case. The activity, negative = inhibition in experiment [4] was 0.894% (inactive). Further, the compound was classed as inactive in [7]. Also, the max response in experiment [14] (setting [23]) turned out to be 4.65%; in experiment [14] (setting [24]), 6.49%.
On to `COCCn1c(=O)c(-c2ccccc2)nc2cnc(OCc3ccccc3)nc21`, for which the Potency in experiment [1] is > 11.4 µM (inactive); in experiment [5], > 9.22 µM (inactive); in experiment [6], > 46 µM (inactive); in experiment [15] it was 39.8 µM (active). The activity change, negative = inhibition in [2] is -11.6% (inactive); in experiment [3], 0.0505% (inactive). Moreover, the activity, negative = inhibition in [4] is -5.1% (inactive). Moreover, the Potency entry in experiment [8] is “inactive”.
Consider `N#CCCn1c(=O)c(-c2cc(F)cc(F)c2)nc2cnc(OCc3ccccc3)nc21`, for which the Potency in experiment [1] is > 11.4 µM (inactive); in experiment [10], 6.31 µM (active); in experiment [5] it was > 9.22 µM (inactive); in [6], > 46 µM (inactive); in experiment [15] it was 44.7 µM (active). The activity change, negative = inhibition is -10.3% (inactive) in experiment [2] and -0.0706% (inactive) in experiment [3]. In addition, the activity, negative = inhibition in experiment [4] was 3.6% (inactive). Also, the compound was called inactive in experiment [7]. In addition, the Potency result in experiment [8] and in [12] was “inactive” in each case.
`COc1ccccc1-c1ccc2ncnc(N3CCN(C)CC3)c2c1`: the Potency in experiment [1] was > 11.4 µM (inactive); in [10], 3.16 µM (active); in experiment [5] it was > 46 µM (inactive); in experiment [6], > 46 µM (inactive); in [11], 3.16 µM (active); in [9], 44.7 µM (active). The figures for the activity change, negative = inhibition in experiment [2] and in experiment [3] were 2.3% (inactive) and 4.65% (inactive), respectively. Further, the activity, negative = inhibition in experiment [4] was 2.98% (inactive). For the same compound, the result in [7], in experiment [16] and in experiment [17] was inactive. Besides, the Potency entry in experiment [8], in experiment [12] and in experiment [18] was “inactive” each time.
With `O=c1c(CCc2ccccc2)nc2cnc(N3CCNCC3)nc2n1CCc1ccccc1`, the activity change, negative = inhibition in [2] is 9.43% (inactive); in experiment [3] it was 27.2% (inactive); in experiment [14], 2.33% (inactive). For the same compound, in [4], the activity, negative = inhibition was 16.4% (inactive). The Potency in experiment [5] was > 9.22 µM (inactive); in experiment [6], > 46 µM (inactive). Also, the compound was classed as inactive in experiment [7]. In addition, the max response in [14] (setting [23]) was -7.41%; in experiment [14] (setting [24]) it was -3.07%; in experiment [19], -5.58% (inactive). The Potency entry in experiment [15] is “inactive”.
For the compound `COc1cccc(Cn2c(=O)c(-c3ccccc3)nc3cnc(N4CCNCC4)nc32)c1`, the Potency in [1] was > 11.4 µM (inactive); in experiment [10], 3.16 µM (active); in [6], > 46 µM (inactive); in [20], 3.16 µM (active). Further, the Potency result in experiment [8], in experiment [12], in [21], in experiment [22], in experiment [18] and in experiment [9] was “inactive” in each case. Further, the activity change, negative = inhibition in experiment [14] was 4.45% (inactive). For the same compound, the max response worked out at 8.56% in experiment [14] (setting [23]) and 11.2% in experiment [14] (setting [24]).
